SKN-1 block: blocks SKN-1 activity in C. elegans. C. elegans VP596 Pgst-4::GFP/RFP ratio, acrylamide-induced, 24 h. inhibition, % at 21.8 µM. 360,000 tested, 0.49% active. AID 624304;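 active = interference check ratio from 0.5 to 1.5 plus GFP to RFP signal ratio inhibition reaching or exceeding a fixed threshold, cut at about 30% in these data, passing the limit was not always enough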
MEKK2 mut-MEK5: signal of MEK5 binding to mutant human MEKK2 PB1 domain. bead flow cytometry, Alexa488-MEK5 binding to MEKK2 mutant. percent response, % at 10 µM. 290,000 tested, 0.35% active; in the data active = percent response above about 24%, passing the limit was not always enough
NRP1-CendR mod: NRP-1/CendR interaction modulation; O14786; FAM-RPARPAR peptide binding to NRP-1, fluorescence polarization; inhibition, % at 25 µM; 360,000 tested, 0.85% active;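 active = inhibition or corrected inhibition above about 18%, plus a signal ratio from 0.5 to 1.5, limit read from the data, passing the limit was not always enough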
MEKK3 PB1 HTS: MEKK3-MEK5 PB1 interaction, increase or decrease | Q99759 | AID 1529 | bead-based flow cytometry, Alexa488-MEK5 binding to MEKK3; actives lie on both sides; 0 = blocked by unlabeled MEK5, 100 = vehicle | 290,000 tested, 1.4% active | binding response (% of control), % at 10 µM;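 active = binding response more than 3 SD above or below the average of its plate-row segment, actives on both sides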;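 also: Alexa488 bead fluorescence after subtracting the streptavidin-only scavenger bead signal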
Target sequence (Q99759 whole entry, looked up): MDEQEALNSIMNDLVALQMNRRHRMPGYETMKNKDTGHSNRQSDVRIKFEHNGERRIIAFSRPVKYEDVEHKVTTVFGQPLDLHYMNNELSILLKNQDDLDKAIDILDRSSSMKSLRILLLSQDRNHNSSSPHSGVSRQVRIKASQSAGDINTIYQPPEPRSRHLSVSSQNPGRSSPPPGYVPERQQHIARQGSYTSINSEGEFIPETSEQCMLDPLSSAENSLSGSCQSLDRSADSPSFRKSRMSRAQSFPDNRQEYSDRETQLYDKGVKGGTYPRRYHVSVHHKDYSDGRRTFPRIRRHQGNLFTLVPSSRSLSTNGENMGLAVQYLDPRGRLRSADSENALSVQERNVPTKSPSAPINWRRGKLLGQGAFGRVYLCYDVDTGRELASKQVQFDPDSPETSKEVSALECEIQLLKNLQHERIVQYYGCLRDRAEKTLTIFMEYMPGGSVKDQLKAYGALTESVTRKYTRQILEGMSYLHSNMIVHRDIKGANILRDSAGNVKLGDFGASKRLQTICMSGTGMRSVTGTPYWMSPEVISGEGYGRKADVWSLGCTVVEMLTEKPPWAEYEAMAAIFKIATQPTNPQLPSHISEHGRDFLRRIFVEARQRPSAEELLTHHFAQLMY
MEKK2wt PB1 HTS: raises or lowers MEK5 binding to wildtype human MEKK2 PB1 domain. Q9Y2U5. bead flow cytometry, Alexa488-MEK5 binding to MEKK2 WT; actives lie on both sides. binding response (% of control), % at 10 µM. 290,000 tested, 1.1% active. AID 1531; in the data active = binding response below about 67% or above about 130%
* = called active by the depositor; nt = not tested or not shown; [ ] = another dose, or the depositor's remark. Shown are actives, neighbours in structure and some others; about 3.2% of the full set was active somewhere.

SMILES	SKN-1 block	MEKK2 mut-MEK5	NRP1-CendR mod	MEKK3 PB1 HTS	MEKK2wt PB1 HTS
COc1ccc(N2C(=O)c3ccccc3NC(=O)C2C(=O)Nc2ccc3c(c2)OCCO3)cc1 (stereo not drawn)	-7	nt	11	nt	nt
CC(C)C(=O)NC(NC(=O)C(C)C)c1ccc([N+](=O)[O-])cc1	2	3	-1	100	-1.0*
O=C(NN1C(=O)c2ccccc2C1=O)c1ccncc1	0	2	1	104	102
COCCC(=O)N1CCC(Oc2ccc(C(=O)NCCSC)cc2)CC1	8	-4	5	87	97
CCCCNC(=O)C1(C)CCN1C(=O)c1cc(C)n(C(C)(C)C)n1 (stereo not drawn)	1	nt	3	nt	nt
Cc1nc2ccc(NC(=O)[C@H](C)N3C(=O)C4CC=CCC4C3=O)cc2s1 (stereo partly drawn)	-10	nt	19*	nt	nt
CC(=O)Nc1ccccc1OCC(=O)N(Cc1ccccc1)C(C)C	0	13	38*	99	106
C[C@@H]1CN([C@@H](C)CO)C(=O)CCCn2nncc2CO[C@@H]1CN(C)C(=O)Nc1ccnc(N2CCOCC2)c1	-12	nt	-1	nt	nt
CCCCN(CCCC)Cc1cc(=O)oc2ccccc12	-4	nt	22	nt	nt
Cc1c(C)n(C)c2ccc(C(=O)NCCCN3CCN(c4ccc(F)cc4)CC3)cc12	-7	7	0	98	134*
COc1ccc(NC(=O)N2c3ccccc3CC2C)cc1OC (stereo not drawn)	-3	-1	23	102	100
CC(C)(C)C(=O)OCCn1c(=O)c2cc3c(=O)n(CCOC(=O)C(C)(C)C)c(=O)c3cc2c1=O	10	-16	-1	2.0*[inhibitor]	2.0*[inhibitor]
O=C(NCc1ccc(F)cc1F)[C@@H]1CCCN1C(=O)[C@@H]1CCCN1C(=O)c1cccs1	2	nt	0	nt	nt
c1ccc2nc(-c3nc4ccccc4o3)ccc2c1	80*	4	-14	101	99
Cc1ccc(C(C#N)c2ccc3c(C(F)(F)F)cc(C(F)(F)F)nc3n2)cc1 (stereo not drawn)	44*	10	-3	112	112
CCN1C(=O)C2(C(C#N)=C(N)Oc3n[nH]c(COC)c32)c2ccccc21 (stereo not drawn)	8	-1	-3	99	98
O=C(C1CCN(CCc2ccccc2)CC1)N1CCOCC1	19	nt	4	nt	nt
CN1C(=O)N(c2ccccc2)C(Nc2nncs2)C1(C)C (stereo not drawn)	38*	1	5	102	102
Cc1c(C(=O)NCc2ccc3c(c2)OCO3)sc(=O)n1Cc1cccc(F)c1	4	nt	12	nt	nt
Cc1ccc2[nH]c3c(N4CCN(Cc5ccccc5)CC4)ncnc3c2c1	12	1	5	111	105
CC(C)Cn1cnc2c(SCc3ccccc3F)nc(N)nc21	8	nt	26*	nt	nt
COc1cc2oc(=O)cc(CN3CCN(C(C)=O)CC3)c2cc1Cl	-1	nt	-9	nt	nt
C=CCn1cc(/C=N/Nc2nc3ccccc3[nH]2)c2ccccc21	4	43	12	114	232*
O=C(Nc1cc(C(F)(F)F)ccc1N1CCCC1)C1CC(=O)N(Cc2ccccc2)C1 (stereo not drawn)	-7	nt	24*	nt	nt
Cc1cccc(C)c1OCCCN1CCCC1	-5	14	-5	104	103
SMILES	SKN-1 block	MEKK2 mut-MEK5	NRP1-CendR mod	MEKK3 PB1 HTS	MEKK2wt PB1 HTS
Cc1cc(C(=O)N2CCCC(N3CCN(c4cccc(Cl)c4)CC3)C2)nn1C (stereo not drawn)	-1	16	30*	102	101
CCCCNC(=O)C1(C)CCCCN1C(=O)c1cc2ccccc2s1 (stereo not drawn)	18	nt	-9	nt	nt
Cc1ccc(C2CC(=O)Oc3cc(O)ccc32)cc1 (stereo not drawn)	35*	-3	-28	105	91
Cc1cccc(C(=O)O/N=C(\N)c2ccccn2)c1	37*	-2	-14	98	100
COc1ccccc1-c1cccc([C@@H]2C[C@H]3[C@@H](CN2)CON3C)c1	-1	nt	-19	nt	nt
CCCCN1C(=O)C2(NNc3ccccc3O2)c2ccccc21 (stereo not drawn)	6	20	-168	108	54*
COc1cccc(NC(=O)N2CCCC2C(=O)NCc2ccccc2F)c1 (stereo not drawn)	-3	5	7	99	102
O=C(Cc1ccccc1)N1CCN=C1SCc1ccc([N+](=O)[O-])cc1	3	11	-10	99	111
CN(C(=O)c1cccc(NC(=O)Cc2ccc(NC(=O)C3CCCN(C(=O)C4CCC4)C3)cc2)c1)C1CCCCC1 (stereo not drawn)	3	nt	8	nt	nt
Cc1cccc(C)c1NC(=O)CNC(=O)c1ccccc1OCc1ccccc1	4	nt	-9	nt	nt
Cc1onc(-c2ccccc2)c1C(=O)Nc1nc2c(s1)C(=O)CC(C)(C)C2	40*	1	-1	102	97
COc1ccccc1C(=O)Nc1onc(C)c1C#N	-2	2	20*	102	98
CCOC(=O)/C(N=Nc1c(C)n(C)n(-c2ccccc2)c1=O)=C(/O)c1ccccc1	0	-20	32*	77	82
CCOc1ccc(-c2nc(-c3cccnc3)no2)cc1	53*	0	-3	83	94
CCOC(=O)[C@]12CCC=C1N(Cc1ccccc1)C(=O)[C@H](CC(=O)NCCC(C)C)C2	-5	nt	12	nt	nt
COc1ccc(Cc2[nH]n3c(=O)cc(C(C)C)nc3c2-c2ccccc2)cc1	6	1	18*	102	99
O=C(c1cc(COc2ccc(F)c(F)c2)on1)N1CCN(C2CCCCC2)C(=O)C1	11	-10	5	97	98
Cn1c(-c2ccc(F)c(F)c2)cc2onc(-c3ccccc3)c2c1=O	4	nt	18	nt	nt
CC(Sc1nnc(-c2ccccc2Br)n1-c1cccc(C(F)(F)F)c1)C(N)=O (stereo not drawn)	7	0	11	97	91
O=S(=O)(c1ccc(F)cc1)c1nc(-c2ccccc2)oc1N1CCOCC1	11	10	-5	104	107
Cc1ccc(-n2c(C)nnc2SCC(=O)Nc2ccccc2)cc1	32	5	20*	96	102
COc1ccccc1/C=C/C=N/N1CCN(Cc2ccc(Cl)cc2)CC1	36*	8	2	101	120
Fc1ccc(CNC(=S)NC2CCCC2)cc1	12	-1	32*	103	102
N#C/C(=C\c1ccc(OC(=O)c2ccc(Cl)s2)cc1)c1nc2ccccc2[nH]1	6	1	39*	102	105
CC1=C(C(=O)N2CCOCC2)CC(CC(=O)NCc2cccc3ccccc23)C(=O)N1Cc1ccccc1 (stereo not drawn)	12	nt	-1	nt	nt
COCCn1c(-c2ccc(OC)cc2)cnc1SCC(=O)Nc1cccc2ccccc12	3	-2	26*	97	93
COc1cccc(C(C)(O)c2nc(-c3cccc4cccnc34)cs2)c1 (stereo not drawn)	6	nt	4	nt	nt
Cc1ccc(S(=O)(=O)N2CC3C(=O)C[C@@H](c4ccccc4)N(S(=O)(=O)c4cccc(Cl)c4)C3CC2c2ccccc2)cc1 (stereo partly drawn)	0	nt	2	nt	nt
CC[C@@H](NC(=O)[C@H](Cc1ccccc1)NC(=O)CC[C@H]1O[C@@H](n2ccc(=O)[nH]c2=O)[C@H](O)[C@@H]1O)c1ccccc1	4	nt	-8	nt	nt

Screening results: PubChem BioAssay, several laboratories
